Results filed as inconclusive are left out. Entries that show only a call come without a potency. The source made the active and inactive calls. Calls follow the shape of the dose curve; as a rule, active = well fitted inhibition curve with a large enough effect; inconclusive = small, poorly fitted or top-dose-only effect; inactive = flat fitted curve, though single readings scatter.
Potency is read from the fitted curve at half-maximal effect.

The experiment can be described thus: CHOP2 Reporter Counterscreen Assay for Inhibitors of Ubiquitin-specific Protease USP2a.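 Also: activated enterokinase alone at 50 pM in a cell-free format rather than USP2a or CHOP2; nearly all actives have a fitted effect of over 55% in size.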 Conditions: purified enterokinase, fluorogenic substrate, 485/531 nm; series mostly up to 38.3 µM. The gist of the method: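 Fluorescence (485/531 nm) read 10 min after adding 25nM reporter substrate to 50 pM activated EK preincubated 30 min RT with compound; Tris pH 8.0/CaCl2/CHAPS buffer. Data normalized to buffer-alone inhibition; concentration-response curves fitted.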
In the case of `COc1ccc(CC(NC(C)=O)C(=O)NC2CCN(c3nc(C)cc(C)c3C#N)CC2)c(OC)c1` (stereo unspecified), the Potency entry is “inactive”.
For `O=C(O)CCn1c(C2CCCCC2)nc2ccccc21` the value was “inactive”.
For `CC(=O)Nc1ccc(NC(=O)C2CCCN(S(=O)(=O)c3ccc(Cl)cc3)C2)cc1` (stereo unspecified), the Potency entry is “inactive”.
In the case of `CCCc1cc(=O)oc2cc(C)c(CN3CCCC3)c(O)c12`, the Potency entry was “inactive”.
For the compound `CCn1c2ccccc2c2nc3ccccc3nc21`, the Potency result was “inactive”.
For `O=C(CSCc1cnn(-c2ccccc2)c1-n1cccc1)NCC1CCCO1` (stereo unspecified) the value was “inactive”.
For `CCCn1c(NC(=O)c2ccc(Br)cc2)nc2ccccc21` the value was “inactive”; for `O=C(CSc1ccc(Br)c2cccc(Cl)c12)Nc1ccc(S(=O)(=O)Nc2nccs2)cc1`, 11.2 µM (active).
For `COc1ccc(NC(=O)CSc2nnc(-c3ccccc3Cl)n2Cc2ccco2)c(OC)c1` the value was “inactive”.
`COc1ccc(NC(=O)C2CC(=O)OC2c2ccccc2)cc1` (stereo unspecified): the Potency entry is “inactive”.
For `C=CC[C@H](CC(=O)N[C@H](CO)Cc1ccccc1)C(=O)N[C@@H](COC(=O)[C@@H](CC=C)CC(=O)OC(C)(C)C)Cc1c[nH]c2ccccc12` the value was “inactive”.
With `NC1=NC(=O)/C(=C/c2cccc(-c3ccc(S(N)(=O)=O)cc3)c2)S1`, the Potency entry was “inactive”.
For the compound `O=C(CSc1nc2ccccc2s1)NCCCN1CCOCC1`, the Potency result is “inactive”.
On to `CCCCCCCCCCOC(=O)Cn1c(COc2ccc(C)cc2)[n+](C)c2ccccc21`, for which the Potency is 5.62 µM (active).
For the compound `CC1=NC(C(F)(F)F)(C(F)(F)F)C2=C(CC(C)(C)CC2=O)N1Cc1ccco1`, the Potency result is “inactive”.
For `Cc1ccc(C(=O)Nc2nnc(CC(=O)N/N=C/c3ccc(O)c(O)c3)s2)cc1` the value was 2.82 µM (active).
